Compounds with a hit are over-represented: about 2.8% of the library has one in this group of screens.
KDM5B inhibitor: Primary screen for KDM5B Histone Demethylases FDH-coupled qHTS; Potency, µM (doses to about 57.7 µM), hits mostly inhibitors; KDM5B demethylase, FDH-coupled NADH fluorescence (FDH is formaldehyde dehydrogenase); hit rate 2.6% among 220,000; active = well fitted inhibition curve with a large enough effect; inconclusive = small, poorly fitted or top-dose-only effect; inactive = no such curve, though single readings can be large or run the other way; also: nearly all actives have a fitted effect of over 70% in size
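Coupled FDH/NAD⁺ fluorescence readout. KDM5BΔAP 200 nM final; compound titration, 10 min RT preincubation; substrate mix 12.5 µM H3K4me3, 25 µM 2-OG, 50 µM Fe(II), 100 µM ascorbate, 0.25 mM NAD⁺, 0.25 U/mL FDH; ΔRFU over 30 min.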
IP6K1 inhibitor: Primary qHTS assay for small molecule inhibitors of Inositol hexaphosphate kinase 1 (IP6K1); IP6K1 kinase, ADP-Glo luminescence, 2 h; active compounds read low; Inositol hexakisphosphate kinase 1 (Homo sapiens), Q92551; hit rate 0.81% among 140,000; activity change, % (series mostly up to about 58 µM); in the data active = activity change below about -25%
Target sequence (Q92551 whole entry, looked up): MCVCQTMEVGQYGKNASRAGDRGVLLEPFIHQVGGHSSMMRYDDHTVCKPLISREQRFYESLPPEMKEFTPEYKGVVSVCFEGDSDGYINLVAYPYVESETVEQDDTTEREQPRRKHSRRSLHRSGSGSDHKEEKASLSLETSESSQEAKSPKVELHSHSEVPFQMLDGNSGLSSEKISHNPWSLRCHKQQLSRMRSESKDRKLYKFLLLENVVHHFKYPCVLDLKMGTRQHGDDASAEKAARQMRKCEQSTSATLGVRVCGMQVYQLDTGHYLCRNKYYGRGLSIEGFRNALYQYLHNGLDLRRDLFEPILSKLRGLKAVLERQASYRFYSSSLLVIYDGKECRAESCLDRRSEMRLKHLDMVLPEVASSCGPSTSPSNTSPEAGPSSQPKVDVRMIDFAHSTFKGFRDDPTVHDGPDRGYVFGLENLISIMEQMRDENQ
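ADP-Glo luminescence measures ADP made by human IP6K1 during a 2 h RT reaction with ATP/IP6 (mix at 1.3 mM/130 uM); top library doses 57.5 and 19.1 uM final.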
A number is an active result; - = inactive; ? = inconclusive; . = not tested or not shown.

SMILES	KDM5B inhibitor	IP6K1 inhibitor
O=C(c1cc(-c2ccsc2)c2nncn2n1)N1CCCC1	.	-
Cc1ccc(-c2cc(N3CCC(CNC(=O)c4cccc(N(C)C)c4)CC3)n[nH]2)cc1	28.2µM	-
COc1cccc(-c2nc(-c3c(C)noc3C)cc3c2cc(C)n3CCN(C)C)c1OC	39.8µM	-
Cc1cccc(NC(=O)C2CC(=O)N(c3n[nH]c4cccc(F)c34)C2)c1 (configuration not stated)	?	-
NC(=O)C1CCN(c2cc(-c3noc([C@@H]4CCCN4Cc4ccc(F)c(F)c4)n3)ccn2)CC1	25µM	-
Fc1ccc2nc([C@H]3CCN(C4CCC4)C3)[nH]c2c1	?	-
O=C(Nc1ccc(C(F)(F)Cl)oc1=O)c1ccccc1	-	.
CCOc1cc(/C=C2\C(=O)Nc3ccccc32)ccc1OC(F)F	-	.
Cc1nn(C)c(C)c1CNCc1cccnc1N1CCOCC1	-	.
Cc1ccc(-c2csc(N)c2C#N)c(C)c1	-	.
COc1ccc(-c2cc(C(=O)NCc3ccc(F)cc3)c3cnn(C)c3n2)cc1	.	-
O=C(Cc1c[nH]c2ncc(-c3cccc(O)c3)cc12)N1CCOCC1	?	-
CCOc1ccc(CN2CC(Oc3ccccc3C(=O)NCc3ccccc3)C2)cc1	.	-
O=C(CSc1ncnc2scc(-c3ccccc3)c12)Nc1ccc(F)cc1	-	.
Cc1ccc(F)cc1S(=O)(=O)N[C@@H]1CN(c2ncccn2)C[C@H]1CN(C)C	25.1µM	-
Cc1nnn2c(C(=O)N(C)C)cccc12	?	-
CC(C)(C)CNc1ccc(C(=O)N2CCC(CN3CCCC3=O)CC2)cn1	14.1µM	-
O=C(Nc1ccc(Cl)c(Cl)c1)c1cc2n(n1)CC(c1ccc(Cl)cc1)OC2 (configuration not stated)	28µM	-
Cc1cccc(NC(=O)C23CCC=C2N(C2CCCC2)C(=O)CC3)c1 (configuration not stated)	.	-
O=c1n(-c2ccc(F)cc2F)nc2n1CCN(Cc1ccc(C(F)(F)F)cc1)C2	?	-
CC(C)OCCCNC(=O)c1cc(C2CC2)nc2onc(C3CCCN3)c12 (configuration not stated)	?	-
COc1cccc(-c2ncc3c(n2)OCCN(CC2CC2)C3=O)c1OC	-	-
CNC(=O)[C@H]1CN(C(=O)Cc2cccs2)[C@]2(C)C(=O)N(CCOC)c3ccccc3[C@H]12	.	-
CN1C[C@@H](NC(=O)Nc2ccccc2)C[C@H]1c1nc(-c2ccc(F)cc2)no1	-	-
Clc1ccc(Oc2cccc(CN3CCN(C4CCNC4)CC3)c2)cc1 (configuration not stated)	15.8µM	-
SMILES	KDM5B inhibitor	IP6K1 inhibitor
O=C(c1nccc2ccccc12)N1CCC2(CC1)NCCc1c2[nH]c2ccccc12	-	-
COCc1cc(C)n(CC(=O)Nc2cc(Cl)ccc2Cl)c(=O)c1C#N	-	.
COc1cc(C#N)ccc1OC(C)C(=O)c1ccc(F)cc1 (configuration not stated)	-	.
COc1ccc(-c2cc(C(=O)Nc3ccccc3F)c3cnn(C)c3n2)cc1	.	-
COC(=O)CNC(=O)c1nc(-c2ccc(Cl)cc2)c2ccccn12	20µM	-
COC(=O)[C@@H]1Cc2c([nH]c3ccccc23)[C@H]2C[C@H](NCCNC(C)=O)C[C@@H](c3ccccc3)N21	28µM	-
O=C(NCc1ccc(F)cc1)c1nc(-c2cccc(F)c2)c2cnccn12	-	-
COc1ncccc1-c1cnc2[nH]cc(CC(=O)Nc3ccccc3)c2c1	35.5µM	-
O=C1CCN(C(=O)c2cccs2)[C@@H]2c3ccccc3OC[C@@H]2CN1CCO	.	-
CCOCCNC(=O)C1CCCN(c2nccc(Nc3ccc(C)cc3)n2)C1 (configuration not stated)	.	-
COc1ccc2cc(C(=O)N3CCc4n[nH]c(=O)n4CC3)[nH]c2c1	?	-
Cc1cc(C)n(CC(=O)N[C@@H]2CN(c3ncccn3)C[C@H]2CN(C)C)n1	28.2µM	-
COc1ccc(Cn2c(C3CCN(C(=O)c4cccc(C)c4)CC3)n[nH]c2=O)cc1	-	-
COc1cccc(CCNC(=O)c2c(C)noc2-c2cc(OC)c(OC)c(OC)c2)c1	28µM	-
COc1ccc(CN(C)Cc2cc(=O)n3[nH]c(-c4cccc(C)c4)cc3n2)cc1	-	.
COC(=O)c1ccc(COC(=O)/C=C/c2cccs2)o1	-	.
O=C(Nc1ccc(Cl)cc1)NC1CCN(c2nccc(Nc3ccccc3F)n2)CC1	.	-
COc1ccc2c(c1C)CCC/C2=N\OC(=O)c1ccccc1F	-	.
Cc1ccc(C(=O)N2CCN(c3cc(-c4cccs4)[nH]n3)CC2)cc1C	-	-
CC(Sc1cccc[n+]1[O-])C(=O)Nc1cccc2ccccc12 (configuration not stated)	-	.
COc1ccc2nc([C@H]3CCN(C4CCCCC4)C3)[nH]c2c1	28µM	-
Cc1cc(C)n2ncc(C(=O)N3CCC(=O)N(CC4CC4)C(C(C)C)C3)c2n1 (configuration not stated)	31.6µM	-
O=C(c1cccc(F)c1)N1CCN(c2nnc3ccc(Cl)cn23)CC1	14.1µM	-
Cc1ccc(-c2cccc(CN3CCCC3C(=O)NC3CCCC3)c2)cc1Cl (configuration not stated)	.	-
CCCN1CCN(C(=O)Cn2nc(C)c3sc(-c4ccccc4)nc3c2=O)CC1	32µM	-
SMILES	KDM5B inhibitor	IP6K1 inhibitor
COc1cccc(C2c3c(-c4c(C)cc(C)cc4O)n[nH]c3C(=O)N2CCCO)c1 (configuration not stated)	-	.
COc1cccc(F)c1-c1ncc2c(n1)OCCN(CC1CC1)C2=O	28µM	-
CC(C)CCC(C)Nc1ncnc2c1CN(C1CCCNCC1)C(=O)CN2C (configuration not stated)	?	-
Cc1ccc(NC(=O)c2cccc(N(C)C)c2)c(C)c1	-	.
COc1ccc(-c2cnc3[nH]cc(CC(=O)Nc4cccnc4)c3c2)cc1	39.8µM	-
CCN(CC)C(=O)[C@@H]1C[C@@H](NC(=O)c2ccn(CC)c(=O)c2)CN1C(C)=O	28µM	-
CC(C)CNC(=O)NC(=O)CSc1nnc(-c2ccc(C(C)(C)C)cc2)n1Cc1ccco1	-	.
O=[S+]([O-])(c1cccs1)N1CCN(Cc2ccccc2-c2ccccc2F)CC1	.	-
Cc1ccc(C(=O)N2CCC3(CC2)CC(N(Cc2ccc(F)cc2)C2CC2)CCO3)cc1 (configuration not stated)	-	-
Cc1cc(C)c(-c2cc(-c3ccccc3)c3ccccc3n2)cc1C	-	.
O=C(NC1CC1)c1cc(C2CC2)nc2onc(C3CCCN3)c12 (configuration not stated)	?	-
COc1ccccc1NC(=O)c1cc(-c2ccccc2C(F)(F)F)nc2c1cnn2C	.	-
O=C(NCc1ccc(C(F)(F)F)cc1)c1nc2cccnc2n(C2CC2)c1=O	.	-
Cn1ncc2c(-c3ccc([S+](C)(=O)[O-])cc3)cc(C(=O)N3CCN(c4ncccn4)CC3)nc21	?	-
COCCNC(=O)c1nc(-c2cccnc2)c2cnccn12	-	-
Cc1noc(C)c1-c1cc2c(cc(C)n2CCN(C)C)c(-c2ccc(CO)cc2)n1	25.1µM	-
COc1ccc(-c2cn(C)c(=O)n3cc(COc4ccnn4C)nc23)cc1OC	35.5µM	-

From PubChem BioAssay
